From PubChem BioAssay (EPA / NIEHS)
Where “and” joins values, the source holds several entries; their conditions need not be identical. Identical values can stand only once. Calls of active or inactive are those of the source. How the source made its calls: active means hit-call score of the fitted dose curve at least 0.9, where 1 is the maximum; inactive means score below 0.9.

Tests used:
[1] = ATG_E_Box_CIS: Attagene CIS-FACTORIAL HepG2 Assay for human Enhancer Box (E-box) (AID 2282936); conditions: HepG2 E-box cis-reporter transcription, actives raise or lower the signal
How it was run: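 Transiently transfected HepG2, endogenous TF-driven reporters, 24 h dosing. Readout: RT-PCR plus capillary electrophoresis of fluorescent reporter fragments. Gain or loss of signal fitted bidirectionally against DMSO baseline.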

[2] = ATG_M_61_CIS: Attagene CIS-FACTORIAL HepG2 Assay for M61 Transcription Factor (Internal Marker) (AID 2282937); conditions: HepG2 Attagene CIS-FACTORIAL M61 internal marker reporter; actives raise or lower the signal
How it was run: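 Background-control endpoint: HepG2 cells with cis-regulated reporter constructs, 24 h exposure, reporter mRNA detected via fluorescent primer extension and capillary electrophoresis; values from bidirectional fitting with DMSO baseline.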

[3] = ATG_EGR_CIS: Attagene CIS-FACTORIAL HepG2 Assay for human Early Growth Response 1 (EGR1) (AID 2282938); conditions: HepG2 Attagene CIS-FACTORIAL EGR reporter mRNA; actives raise or lower the signal
How it was run: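 Endpoint derived by bidirectional fitting versus DMSO vehicle. Method: cis-promoter reporter units transfected into HepG2, 24 h dosing, RNA isolation, RT-PCR with 6-FAM primer extension and HpaI digestion, then capillary electrophoresis fluorescence detection.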

[4] = ATG_M_19_CIS: Attagene CIS-FACTORIAL HepG2 Assay for M19 Transcription Factor (Internal Marker) (AID 2282939); conditions: HepG2 Attagene CIS-FACTORIAL M19 internal marker reporter; actives raise or lower the signal
How it was run: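 Background-control endpoint from a multiplexed HepG2 reporter panel. Cells carrying cis-regulated reporter constructs are treated 24 h, then reporter transcripts are amplified, fluorescently labelled and sized by capillary electrophoresis. DMSO defines baseline.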

[5] = ATG_Ets_CIS: Attagene CIS-FACTORIAL HepG2 Assay for human Erythroblast Transformation Specific (ETS) (AID 2282941); conditions: HepG2 ETS cis-reporter transcription, actives raise or lower the signal
How it was run: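 Multiplexed reporter transcript profiling: HepG2, 24 h treatment, total RNA to cDNA, PCR, 6-FAM labelling, HpaI cut, capillary electrophoresis. Gain- or loss-of-signal fitted against DMSO.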

[6] = target: Hepatocyte nuclear factor 3-beta (Homo sapiens) (UniProt Q9Y261); experiment: ATG_FoxA2_CIS: Attagene CIS-FACTORIAL HepG2 Assay for human Forkhead box A2 (FOXA2) (AID 2282942); conditions: HepG2 cis-reporter transcription factor activity, 24 h; actives raise or lower the signal
How it was run: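 Measured: reporter mRNA induction or loss in HepG2 transiently carrying multiple cis-regulated reporter units, 24 h after dosing. Quantified by RT-PCR plus capillary electrophoresis, normalised to DMSO.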

[7] = ATG_FoxO_CIS: Attagene CIS-FACTORIAL HepG2 Assay for human Forkhead box O (FoxO) (AID 2282943); conditions: HepG2 Attagene cis-reporter, FoxO element, mRNA; actives raise or lower the signal
How it was run: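 Transfected HepG2 reporter cells exposed to test chemical for 24 h; reporter RNA measured by reverse transcription, PCR and fluorescent capillary electrophoresis; curves fitted for increases and decreases against DMSO.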

[8] = ATG_GATA_CIS: Attagene CIS-FACTORIAL HepG2 Assay for human GATA Binding Protein (AID 2282944); conditions: HepG2 GATA cis-element reporter, Attagene multiplex mRNA; actives raise or lower the signal
How it was run: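 Endogenous transcription factor activity was captured through cis-promoter-driven reporters in transfected HepG2 cells. After 24 h exposure, reporter transcripts were quantified by RT-PCR with fluorescent capillary electrophoresis, and responses fitted both directions against DMSO.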

[9] = ATG_GLI_CIS: Attagene CIS-FACTORIAL HepG2 Assay for human Zinc Finger Protein GLI1 (AID 2282945); conditions: HepG2, Attagene cis-factorial reporter mRNA, GLI element; actives raise or lower the signal
How it was run: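 Transiently transfected HepG2 cells report endogenous transcription factor activity via cis-element-driven reporter units. After 24 h compound exposure, reporter mRNA was measured by RT-PCR with capillary electrophoresis; bidirectional fitting against DMSO baseline.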

[10] = target: Bile acid receptor (Homo sapiens) (UniProt Q96RI1); experiment: ATG_IR1_CIS: Attagene CIS-FACTORIAL HepG2 Assay for human Nuclear Receptor Subfamily 1 Group H Member 4 (NR1H4), IR1 submotif (AID 2282946); conditions: IR1 reporter transcription, actives raise or lower the signal
How it was run: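 Fluorescence of capillary-separated, HpaI-digested RT-PCR reporter products gave IR1-element mRNA induction in HepG2 cells 24 h after dosing. Endogenous transcription factors drove the cis-regulated reporters; activity was fitted bidirectionally against DMSO.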

[11] = ATG_GRE_CIS: Attagene CIS-FACTORIAL HepG2 Assay for human Glucocorticoid Response Elements (GRE) (AID 2282947); conditions: HepG2 GRE cis-reporter, Attagene multiplex mRNA; actives raise or lower the signal
How it was run: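 Read-out: fluorescent reporter-transcript fragments separated by capillary electrophoresis after RT-PCR. Transiently transfected HepG2 cells carrying cis-element-driven reporter units were dosed for 24 h; gain or loss of signal fitted against DMSO control.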

[12] = ATG_ISRE_CIS: Attagene CIS-FACTORIAL HepG2 Assay for human Interferon Regulatory Factor 1 (IRF1) binding to an Interferon-Stimulated Response Element (ISRE) (AID 2282948); conditions: HepG2 ISRE cis-reporter (Attagene), mRNA transcription readout; actives raise or lower the signal
How it was run: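 Signal reflects induction or loss of ISRE-linked reporter mRNA in transiently transfected HepG2 cells after a 24 h treatment, detected by fluorescent RT-PCR fragments on capillary electrophoresis and normalised to DMSO.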

[13] = ATG_M_32_CIS: Attagene CIS-FACTORIAL HepG2 Assay for M32 Transcription Factor (Internal Marker) (AID 2282949); conditions: HepG2 Attagene cis-factorial M32 reporter, mRNA; actives raise or lower the signal;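 further: background control marker of the multiplexed CIS panel rather than a real target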
How it was run: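 Using DMSO as baseline, bidirectional curve fits were applied to reporter mRNA signals. These came from transiently transfected HepG2 cells exposed for 24 h, with RNA analysed by RT-PCR, FAM primer extension, HpaI digestion and CE.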

[14] = ATG_M_06_CIS: Attagene CIS-FACTORIAL HepG2 Assay for M06 Transcription Factor (Internal Marker) (AID 2282950); conditions: HepG2 Attagene CIS-FACTORIAL M06 internal marker reporter; actives raise or lower the signal
How it was run: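 Steps: transfect HepG2 with multiplexed cis-element reporter constructs; dose chemical 24 h; extract RNA with DNase treatment; reverse-transcribe, PCR-amplify, 6-FAM label, HpaI digest; separate fragments by capillary electrophoresis. Activity fitted both directions versus DMSO.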

[15] = target: Hypoxia-inducible factor 1-alpha (Homo sapiens) (UniProt Q16665); experiment: ATG_HIF1a_CIS: Attagene CIS-FACTORIAL HepG2 Assay for human Hypoxia Inducible Factor 1 (HIF1A) (AID 2282951); conditions: HepG2 Attagene cis-factorial HIF1a reporter transcription; actives raise or lower the signal
How it was run: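 Dosed 24 h, transfected HepG2 cells yielded total RNA whose reporter transcripts were RT-PCR-amplified and sized by capillary electrophoresis using fluorescent labelling; DMSO defined baseline, with gain and loss of signal both fitted.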

[16] = target: Hepatocyte nuclear factor 6 (Homo sapiens) (UniProt Q9UBC0); experiment: ATG_HNF6_CIS: Attagene CIS-FACTORIAL HepG2 Assay for human Hepatocyte Nuclear Factor 6 (HNF6) (AID 2282952); conditions: HepG2 Attagene cis-factorial HNF6 reporter transcription; actives raise or lower the signal
How it was run: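 Endogenous transcription factor activity in human HepG2 liver cells was captured through cis-regulated reporter constructs. After 24 h treatment, reporter mRNA was measured by RT-PCR with capillary electrophoresis, and activity was fitted in both directions relative to DMSO.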

[17] = target: Heat shock factor protein 1 (Homo sapiens) (UniProt Q00613); experiment: ATG_HSE_CIS: Attagene CIS-FACTORIAL HepG2 Assay for human Heat Shock Transcription Factor 1 (HSE) (AID 2282953); conditions: HepG2 HSE cis-reporter, Attagene RNA transcription; actives raise or lower the signal
How it was run: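 Cells were transfected with cis-element-driven reporter constructs, dosed for 24 h, then total RNA was reverse-transcribed and reporter cDNA amplified, FAM-labelled and digested with HpaI. Fragments were resolved by capillary electrophoresis; gain or loss was fitted against DMSO.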

[18] = ATG_PBREM_CIS: Attagene CIS-FACTORIAL HepG2 Assay for human Phenobarbital-responsive Enhancer Module (PBREM) (AID 2282955); conditions: HepG2 PBREM cis-reporter, Attagene multiplexed transcription; actives raise or lower the signal
How it was run: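 Transfected liver-derived HepG2 cells exposed 24 h; PBREM reporter transcript quantified via RT-PCR and capillary electrophoresis, with activity in either direction referenced to DMSO.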

[19] = ATG_ERE_CIS: Attagene CIS-FACTORIAL HepG2 Assay for Estrogen Response Element (ERE) (AID 2282940); conditions: HepG2 ERE cis-reporter, Attagene RNA transcript; actives raise or lower the signal
How it was run: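 Cells used were human hepatoma HepG2, transfected with multiple reporter transcription units under cis-regulatory promoters. Reporter mRNA, read 24 h post-dosing via fluorescent RT-PCR products on capillary electrophoresis, was fitted bidirectionally relative to DMSO.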

[20] = ATG_MRE_CIS: Attagene CIS-FACTORIAL HepG2 Assay for human Metal Responsive Element (MRE) (AID 2282954); conditions: HepG2 MRE cis-reporter transcription, Attagene multiplex; actives raise or lower the signal
How it was run: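 RT-PCR/capillary electrophoresis readout of reporter mRNA, 24 h post-dosing, in HepG2 cells transfected with multiplexed cis-regulated reporter constructs. Gain or loss of signal fitted bidirectionally against DMSO baseline.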

Measured: AC50

Chain of Heat shock factor protein 1 (Homo sapiens) (Q00613 whole entry, looked up, the tested form may be a part): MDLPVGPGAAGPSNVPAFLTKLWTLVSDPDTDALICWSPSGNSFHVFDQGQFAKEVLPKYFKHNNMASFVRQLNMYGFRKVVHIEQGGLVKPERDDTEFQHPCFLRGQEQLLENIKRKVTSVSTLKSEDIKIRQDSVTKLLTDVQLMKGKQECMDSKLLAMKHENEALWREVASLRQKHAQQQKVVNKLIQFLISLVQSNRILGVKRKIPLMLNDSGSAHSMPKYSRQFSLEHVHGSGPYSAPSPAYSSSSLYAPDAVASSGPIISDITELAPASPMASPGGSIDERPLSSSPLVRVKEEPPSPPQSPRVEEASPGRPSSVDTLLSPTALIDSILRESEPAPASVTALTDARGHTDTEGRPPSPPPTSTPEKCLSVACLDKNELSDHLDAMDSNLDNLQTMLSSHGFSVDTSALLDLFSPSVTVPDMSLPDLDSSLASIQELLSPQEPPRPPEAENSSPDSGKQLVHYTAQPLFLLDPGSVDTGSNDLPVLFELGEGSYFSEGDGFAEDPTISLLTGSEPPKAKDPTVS
Chain of Hepatocyte nuclear factor 3-beta (Homo sapiens) (Q9Y261 whole entry, looked up): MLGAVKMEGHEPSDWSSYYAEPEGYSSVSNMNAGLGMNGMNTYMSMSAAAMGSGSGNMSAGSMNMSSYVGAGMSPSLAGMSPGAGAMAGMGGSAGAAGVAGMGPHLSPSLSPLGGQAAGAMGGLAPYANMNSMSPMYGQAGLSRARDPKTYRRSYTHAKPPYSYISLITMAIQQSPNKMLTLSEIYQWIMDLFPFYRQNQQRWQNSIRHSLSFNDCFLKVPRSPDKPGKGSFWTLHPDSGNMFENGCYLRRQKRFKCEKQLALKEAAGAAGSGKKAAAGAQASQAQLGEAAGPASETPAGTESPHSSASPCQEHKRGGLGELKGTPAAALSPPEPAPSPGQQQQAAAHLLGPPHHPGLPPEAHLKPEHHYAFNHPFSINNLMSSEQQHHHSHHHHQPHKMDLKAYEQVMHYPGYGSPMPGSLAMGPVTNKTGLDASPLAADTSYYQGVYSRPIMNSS
Chain of Hepatocyte nuclear factor 6 (Homo sapiens) (Q9UBC0 whole entry, looked up): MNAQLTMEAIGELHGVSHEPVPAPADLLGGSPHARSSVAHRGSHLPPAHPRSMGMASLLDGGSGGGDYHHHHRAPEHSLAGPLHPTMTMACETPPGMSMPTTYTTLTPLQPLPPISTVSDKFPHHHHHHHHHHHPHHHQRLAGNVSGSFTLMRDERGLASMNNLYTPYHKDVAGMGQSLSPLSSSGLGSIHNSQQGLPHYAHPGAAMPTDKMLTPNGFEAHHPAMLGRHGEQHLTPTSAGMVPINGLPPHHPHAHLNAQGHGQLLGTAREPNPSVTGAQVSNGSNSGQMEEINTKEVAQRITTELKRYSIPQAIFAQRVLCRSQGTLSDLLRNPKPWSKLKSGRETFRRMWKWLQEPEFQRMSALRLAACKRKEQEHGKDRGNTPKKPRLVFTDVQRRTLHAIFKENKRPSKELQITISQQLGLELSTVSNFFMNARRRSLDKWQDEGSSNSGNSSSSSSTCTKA
Chain of Hypoxia-inducible factor 1-alpha (Homo sapiens) (Q16665 whole entry, looked up): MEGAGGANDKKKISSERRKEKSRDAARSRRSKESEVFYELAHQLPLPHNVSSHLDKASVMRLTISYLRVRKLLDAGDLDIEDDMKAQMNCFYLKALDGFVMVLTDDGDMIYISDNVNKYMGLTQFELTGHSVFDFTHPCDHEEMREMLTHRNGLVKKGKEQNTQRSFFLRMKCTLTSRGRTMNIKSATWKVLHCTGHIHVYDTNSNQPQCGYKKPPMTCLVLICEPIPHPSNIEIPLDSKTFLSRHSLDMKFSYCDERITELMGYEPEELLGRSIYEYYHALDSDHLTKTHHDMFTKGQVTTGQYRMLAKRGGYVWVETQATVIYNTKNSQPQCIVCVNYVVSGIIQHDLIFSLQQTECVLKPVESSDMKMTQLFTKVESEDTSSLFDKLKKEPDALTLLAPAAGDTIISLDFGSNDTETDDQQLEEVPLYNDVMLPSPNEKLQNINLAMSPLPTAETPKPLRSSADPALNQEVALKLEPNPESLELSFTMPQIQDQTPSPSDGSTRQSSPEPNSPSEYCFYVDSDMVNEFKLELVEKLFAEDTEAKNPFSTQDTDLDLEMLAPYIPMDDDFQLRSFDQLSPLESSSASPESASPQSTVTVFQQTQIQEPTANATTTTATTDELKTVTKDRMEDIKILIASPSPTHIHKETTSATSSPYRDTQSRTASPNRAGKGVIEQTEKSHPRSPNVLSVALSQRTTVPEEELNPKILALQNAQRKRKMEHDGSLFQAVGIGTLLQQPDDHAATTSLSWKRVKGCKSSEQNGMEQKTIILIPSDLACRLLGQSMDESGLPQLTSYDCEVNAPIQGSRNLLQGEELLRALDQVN
Chain of Bile acid receptor (Homo sapiens) (Q96RI1 whole entry, looked up): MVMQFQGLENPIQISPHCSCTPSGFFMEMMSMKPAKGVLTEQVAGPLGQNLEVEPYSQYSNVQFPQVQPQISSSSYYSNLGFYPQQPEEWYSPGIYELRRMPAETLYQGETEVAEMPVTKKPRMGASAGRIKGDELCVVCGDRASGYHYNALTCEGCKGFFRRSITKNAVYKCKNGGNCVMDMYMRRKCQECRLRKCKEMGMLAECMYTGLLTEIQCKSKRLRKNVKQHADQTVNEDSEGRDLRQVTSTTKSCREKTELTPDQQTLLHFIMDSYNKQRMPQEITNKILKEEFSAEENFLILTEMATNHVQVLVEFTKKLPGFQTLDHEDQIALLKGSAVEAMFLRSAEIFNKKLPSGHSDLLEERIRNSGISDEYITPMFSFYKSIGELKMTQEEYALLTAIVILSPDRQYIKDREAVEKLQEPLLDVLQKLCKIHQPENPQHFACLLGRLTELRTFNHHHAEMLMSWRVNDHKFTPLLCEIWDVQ

CC(COCC(C)OC(=O)c1ccccc1)OC(=O)c1ccccc1 (stereo not given)
not listed: [19] | [20]
inactive: all other assays above

NC1CCCCC1
not listed: [10] | [11]
inactive: all other assays above

CC1=C(C)S(=O)(=O)CCS1(=O)=O
active: [1] 100 µM
not listed: [10] | [13]
inactive: all other assays above

CCCCC(CC)COC(=O)CCCCCCCC(=O)OCC(CC)CCCC (stereo not given)
active: [15] 61.9 µM
not listed: [19]
inactive: all other assays above

CC1(C)C(=O)NC(=O)N1CO
active: [19] 158 µM
not listed: [10] | [13] | [20]
inactive: all other assays above

CCCCCCCC(=O)OC
active: [15] 68.3 µM
not listed: [10] | [11]
inactive: all other assays above

CC(C)c1cccc(C(C)C)c1NC(=O)NS(=O)(=O)c1cc(C(C)(C)O)co1
not listed: [18] | [19]
inactive: all other assays above

O=C1c2c(O)cccc2Cc2cccc(O)c21
active: [15] 26.6 µM
not listed: [19]
inactive: all other assays above

COC(=O)CCCC(=O)OC
not listed: [19]
inactive: all other assays above

CN(C)C(=O)NC1(c2ccccc2)CCN(CC[C@@]2(c3ccc(F)c(F)c3)CN(C(=O)c3ccccc3)CCO2)CC1
active: [1] 162 µM | [15] 47.9 µM
not listed: [18] | [19] | [20]
inactive: all other assays above

Cn1cnc2c1c(=O)[nH]c(=O)n2C
not listed: [13] | [15] | [19]
inactive: all other assays above

CCCCCCC(C=O)=Cc1ccccc1
active: [17] 157 µM and 93.3 µM | [20] 137 µM and 89.2 µM
not listed: [13] | [19]
inactive: all other assays above

C=CCc1ccc(OC)c(OC)c1
active: [15] 0.0538 µM
not listed: [18] | [19] | [20]
inactive: all other assays above

O=C1CCCCC1
not listed: [10] | [13] | [20]
inactive: all other assays above
